Experimental data: the supplement of paper PMC6992640
± gives the standard deviation of the averaged measurements.

Experiments:
Assay in all cases: cell viability (% of vehicle); higher = less cytotoxic
Conditions in all cases: 10 µM; 72 h
HCI01 = system: HCI01 (cells of a triple-negative basal-like breast cancer xenograft)
HCI03 = system: HCI03 (cells of an ER-positive luminal breast cancer xenograft)
HCI09 = system: HCI09 (cells of a triple-negative luminal androgen receptor type breast cancer xenograft)
HCI11 = system: HCI11 (cells of an ER-positive luminal breast cancer xenograft)
HCI13 = system: HCI13 (cells of an ER-positive luminal breast cancer xenograft)
HCI16 = system: HCI16 (cells of a triple-negative basal-like breast cancer xenograft)
UCD52 = system: UCD52 (cells of a triple-negative basal-like breast cancer xenograft)
WHIM2 = system: WHIM2 (cells of a triple-negative basal-like breast cancer xenograft)
WHIM30 = system: WHIM30 (cells of a triple-negative basal-like breast cancer xenograft)
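Further: PDX cells carrying CMV promoter-driven luciferase, viability read as total photon flux per second by IVIS imaging following D-luciferin, vehicle control 0.1% DMSO.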

Compound	cell viability (HCI01)	cell viability (HCI03)	cell viability (HCI09)	cell viability (HCI11)	cell viability (HCI13)	cell viability (HCI16)	cell viability (UCD52)	cell viability (WHIM2)	cell viability (WHIM30)
CCNC1CC(C)S(=O)(=O)c2sc(S(N)(=O)=O)cc21.Cl (stereo unspecified) [Dorzolamide HCl]	100 ± 4.5	111	96.8 ± 21	130	121 ± 5.2	98.2	71.8 ± 5.1	105 ± 8.4	89.3 ± 6.7
Nc1nc(CC(=O)Nc2ccc(CCNCC(O)c3ccccc3)cc2)cs1 (stereo unspecified) [Mirabegron (YM178)]	127 ± 6.3	109	136 ± 51	107	140 ± 13	137	82.2 ± 9.6	97 ± 19	132 ± 4.2
CC1COc2c(N3CCN(C)CC3)c(F)cc3c(=O)c(C(=O)O)cn1c23 (stereo unspecified) [Ofloxacin]	123 ± 23	173	135 ± 18	86.6	186 ± 11	133	138.6 ± 1		159 ± 11
Cl.Cl.OCCOCCN1CCN(C(c2ccccc2)c2ccc(Cl)cc2)CC1 (stereo unspecified) [Hydroxyzine 2HCl]	169 ± 3.3	99.9	112 ± 5.6	117	85.42 ± 0.6	128	76.48 ± 0.64	97.2 ± 2.3	140 ± 23
CC(c1ncncc1F)C(O)(Cn1cncn1)c1ccc(F)cc1F (stereo unspecified) [Voriconazole]	121 ± 8.9	133	98.8 ± 11	121	137 ± 7.1	115	106 ± 22	105 ± 9.5	137 ± 22
Nc1nc(Cl)nc2c1ncn2C1OC(CO)C(O)C1F (stereo unspecified) [Clofarabine]	162.3 ± 0.47	175	141 ± 70	126	180 ± 11	92.9	143 ± 24		128.5 ± 0.14
CC(=O)OC12COC1CC(O)C1(C)C(=O)C(O)C3=C(C)C(OC(=O)C(O)C(NC(=O)OC(C)(C)C)c4ccccc4)CC(O)(C(OC(=O)c4ccccc4)C21)C3(C)C.O.O.O (stereo unspecified) [Docetaxel Trihydrate]	106 ± 13	96.7	72.6 ± 5.4	86.1	101 ± 3.5	155	91.02 ± 0.77	72.3 ± 6.2	107 ± 5.4
CCC1=CC2CN(C1)Cc1c([nH]c3ccccc13)C(C(=O)OC)(c1cc3c(cc1OC)N(C)C1C(O)(C(=O)OC)C(OC(C)=O)C4(CC)C=CCN5CCC31C54)C2.O=C(O)C(O)C(O)C(=O)O.O=C(O)C(O)C(O)C(=O)O (stereo unspecified) [Vinorelbine ditartrate]	106 ± 17	112	65.2 ± 5.9	109	39 ± 7.7	122	55.7 ± 4	57.2 ± 2.2	95.5 ± 16
CN1CCC(=C2c3ccccc3CC(=O)c3sccc32)CC1.O=C(O)C=CC(=O)O [Ketotifen Fumarate]	120 ± 23	125	135 ± 31	102	135 ± 13	173	95.4 ± 4.4	84.4 ± 3.9	154 ± 5.5
CC1=C2N=C(C=C3N=C(C(C)=C4[N-]C(C)(C5N=C1C(C)(CCC(=O)NCC(C)OP(=O)([O-])OC1C(CO)OC(n6cnc7cc(C)c(C)cc76)C1O)C5CC(N)=O)C(C)(CC(N)=O)C4CCC(N)=O)C(C)(CC(N)=O)C3CCC(N)=O)C(C)(C)C2CCC(N)=O.[CH3-].[Co+3] (stereo unspecified) [Methylcobalamin]	81.6 ± 13	132	112 ± 14	91.1	112 ± 2.5	106	112 ± 9.1	91.3 ± 23	106.57 ± 0.028
CCc1cc(C(N)=S)ccn1 [Ethionamide]	105 ± 11	111	100 ± 3.6	104	136 ± 15	100	82.3 ± 9.9	92.7 ± 8.7	98.5 ± 9.4
O=C(O)c1cccnc1Nc1cccc(C(F)(F)F)c1 [Niflumic acid]	135 ± 48	149	58.9 ± 21	68.8	125 ± 2.6	130	75.3 ± 5.3	105 ± 14	122 ± 2
Cn1c([N+](=O)[O-])cnc1COC(N)=O [Ronidazole]	95.3 ± 20	134	94.5 ± 2.1	88.1	102 ± 13	108	91.2 ± 2.2	90.4 ± 19	102 ± 2.5
O=C(NS(=O)(=O)c1ccc(Br)s1)c1ccc(Cl)cc1Cl [Tasisulam]	183 ± 32	126	84.1 ± 17	148	158 ± 6		115 ± 25	167 ± 16	172 ± 15
NS(=O)(=O)c1cc2c(cc1Cl)NCNS2(=O)=O [Hydrochlorothiazide]	95 ± 30	106	134 ± 72	92.7		177	105 ± 3	101 ± 3.8	139 ± 11
Cl.N=C(N=C(N)N)N1CCOCC1 [Moroxydine HCl]	91.5 ± 36	114	92.5 ± 3.5	89.2		138	87.98 ± 0.46	70.25 ± 0.58	164.7 ± 0.024
COc1ccccc1OCC(O)CO (stereo unspecified) [Guaifensin]	108 ± 4.8	131	112 ± 21	102		117	91.7 ± 1	95 ± 18	141 ± 10

Compound	cell viability (HCI01)	cell viability (HCI03)	cell viability (HCI09)	cell viability (HCI11)	cell viability (HCI13)	cell viability (HCI16)	cell viability (UCD52)	cell viability (WHIM2)	cell viability (WHIM30)
CC(NCCc1ccc(O)cc1)C(O)c1ccc(O)cc1.Cl (stereo unspecified) [Ritodrine HCl]	111 ± 11	116	101 ± 21	106		111	86.3 ± 4.5	97.8 ± 37	111 ± 4.8
CCC1C(=O)N(C)c2cnc(Nc3ccc(C(=O)NC4CCC(N5CCN(CC6CC6)CC5)CC4)cc3OC)nc2N1C(C)C (stereo unspecified) [BI6727 (Volasertib)]	82.6 ± 50	85.1	26.4 ± 0.95	115	84.6 ± 29		116 ± 4.4	43.5 ± 8.7	176.9 ± 1.6
C#CC1(O)CCC2C3CCc4cc(O)ccc4C3CCC21C (stereo unspecified) [Ethinyl Estradiol]	107 ± 7.8	119	103 ± 15	102		93.3	84 ± 3.5	107 ± 25	109 ± 21
C[C@@H]1C[C@H]2[C@H]3CCC4=CC(=O)C=C[C@]4(C)[C@@]3(F)[C@@H](O)C[C@]2(C)[C@@]1(O)C(=O)CO [Dexamethasone (DHAP)]	128 ± 28	138	148 ± 54	114		180	168.4 ± 1.4	83.4 ± 20	189 ± 29
CCCC1O[C@@H]2C[C@H]3[C@@H]4CCC5=CC(=O)C=C[C@]5(C)[C@H]4[C@@H](O)C[C@]3(C)[C@]2(C(=O)CO)O1 (stereo partly specified) [Budesonide]	113 ± 30	102	164 ± 40	140		173	141 ± 9.5	74.4 ± 20	
CCCc1nc2c(C)cc(-c3nc4ccccc4n3C)cc2n1Cc1ccc(-c2ccccc2C(=O)O)cc1 [Telmisattan]	107 ± 23	111	113 ± 59	101		116	122.3 ± 0.62	85 ± 18	146 ± 1.6
CC(C)(C#N)c1cc(Cn2cncn2)cc(C(C)(C)C#N)c1 [Anastrozole]	160 ± 20	149	108 ± 23	120		120	111 ± 11	132 ± 22	124.2 ± 0.85
C#CC1(O)CCC2C3CCC4=CC(=O)CCC4C3CCC21C (stereo unspecified) [Norethindrone]	91.4 ± 26	134	93.6 ± 6.6	97.8		128	93.3 ± 11	93.1 ± 21	
C#CC1(O)CCC2C3CCC4=CC(=O)CCC4C3CCC21CC (stereo unspecified) [Levonorgestrel]	88.7 ± 25	127	100 ± 12	88.5		121	83.6 ± 6.9	91.5 ± 9.7	155 ± 2.3
Cl.O=C(CCCN1CCC(O)(c2ccc(Cl)cc2)CC1)c1ccc(F)cc1 [Haloperidol hydrochloride]	114 ± 14	99.6	103 ± 31	106		127	63.4 ± 4.9	114 ± 6.5	60.2 ± 8.8
C=CCNC1=C2CC(C)CC(OC)C(O)C(C)C=C(C)C(OC(N)=O)C(OC)C=CC=C(C)C(=O)NC(=CC1=O)C2=O (stereo unspecified)	105 ± 37	57.1	26.7 ± 0.77	72.5		106	91.6 ± 5.4	63.25 ± 0.14	85.1 ± 8.4
CC(C)Cn1cnc2c(N)nc3ccccc3c21 [Imiquimod]	92.9 ± 12	109	72.71 ± 0.55	42.7	91 ± 20		76.7 ± 1.4	115 ± 14	116 ± 8
O[C@@H]1CO[C@H]2[C@@H]1OC[C@@H]2O [Isosorbide]	115 ± 23	147	103 ± 2.9	102		116	99.9 ± 3.7	107.6 ± 0.11	112 ± 15
CC12CCC3c4ccc(O)cc4CCC3C1CCC2O (stereo unspecified) [Estradiol]	99.8 ± 4.7	111	91.4 ± 4.4	93		91.4	85.9 ± 4.8	108 ± 28	74.2 ± 6.9
Cc1onc(-c2ccccc2Cl)c1C(=O)NC1C(=O)N2C1SC(C)(C)C2C(=O)[O-].O.[Na+] (stereo unspecified) [Cloxacillin Sodium]	141 ± 32	176	161 ± 95	134	191 ± 2.4		154 ± 38	132 ± 37	199 ± 20
CC(C)c1cc(C(=O)N2Cc3ccc(CN4CCN(C)CC4)cc3C2)c(O)cc1O	116 ± 49	43.7	25.4 ± 3.1	124		109	77.1 ± 2.9	75.3 ± 3.1	176 ± 25
Cc1onc(-c2ccccc2)c1C(=O)NC1C(=O)N2C1SC(C)(C)C2C(=O)[O-].O.[Na+] (stereo unspecified) [Oxacillin sodium monohydrate]	114 ± 12	150	116 ± 24	110		127	105 ± 5	91 ± 13	168 ± 8.6
